{"source": "PubChem BioAssay (NCATS)", "note": "Results filed as inconclusive are left out. Values without a mark were called inactive. Active and inactive are the calls of the source. Calls follow the shape of the dose curve; as a rule, active = well fitted inhibition curve with a large enough effect; inconclusive = small, poorly fitted or top-dose-only effect; inactive = flat fitted curve, though single readings scatter. % is scaled to controls: 0 for no effect and ±100 for the full control effect; potency is read from the fitted curve at half-maximal effect.", "data": [{"assay": "P-glycoprotein substrates identified in KB-8-5-11 adenocarcinoma cell line, qHTS therapeutic library screen (AID 1346987); also: nearly all actives have a fitted effect of over 65% in size", "conditions": "KB-8-5-11 (P-gp overexpressing) viability, CellTiter-Glo, 72 h; series mostly up to 44.5 µM; activity change, negative = cytotoxicity: at the top concentration", "summary_of_the_method": "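In this qHTS, P-gp-rich KB-8-5-11 cells received library compounds across a concentration range. Viability was quantified by luminescence after 72 h at 37 degree C.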", "values": [{"smiles": "CC(=C\\c1ccccc1)/C=C1/SC(=S)N(CC(=O)O)C1=O", "activity change, negative = cytotoxicity": "11.9%"}, {"smiles": "Nc1nc(=O)n([C@@H]2CS[C@H](CO)O2)cc1F", "activity change, negative = cytotoxicity": "3.71%"}, {"smiles": "COc1ccc(/C=C/C(=O)O)cc1", "activity change, negative = cytotoxicity": "-4.91%"}, {"smiles": "NC[C@@H]1CC[C@@H](N)[C@@H](O[C@H]2[C@H](O)[C@@H](O[C@H]3O[C@H](CO)[C@@H](O)[C@H](N)[C@H]3O)[C@H](N)C[C@@H]2N)O1", "activity change, negative = cytotoxicity": "-13.6%"}, {"smiles": "CO[C@H]1O[C@@H]2O[C@@]3(C)CC[C@H]4[C@H](C)CC[C@@H]([C@H]1C)[C@@]24OO3", "activity change, negative = cytotoxicity": "-27.5%"}, {"smiles": "O=C(O)COc1ccc(CCNS(=O)(=O)c2ccccc2)s1", "activity change, negative = cytotoxicity": "-3.45%"}, {"smiles": "CCCCC/C=C\\C/C=C\\C/C=C\\CCCCC(=O)O", "activity change, negative = cytotoxicity": "11.2%"}, {"smiles": "CCCOc1cc(N)ccc1C(=O)OCCN(CC)CC", "activity change, negative = cytotoxicity": "-16.7% [at 17.3 µM]"}, {"smiles": "CC(C)[C@@H](C)/C=C/[C@@H](C)[C@H]1CC[C@H]2/C(=C/C=C3\\C[C@@H](O)CC[C@@H]3C)CCC[C@]12C", "activity change, negative = cytotoxicity": "-25.2%"}, {"smiles": "Cc1cccc(C)c1NC(=O)NC1=CCCN1C", "activity change, negative = cytotoxicity": "10.7%"}, {"smiles": "CC(=O)Oc1cccc(C(=O)O)c1OC(C)=O", "activity change, negative = cytotoxicity": "-2.86%"}, {"smiles": "CC1=CC(=C(c2ccc(N)cc2)c2ccc(N)cc2)C=CC1=N", "Potency": "14.6 µM (active)"}, {"smiles": "CO/N=C(\\C(=O)N[C@@H]1C(=O)N2C(C(=O)[O-])=C(C[n+]3ccc(N)n3CCO)CS[C@H]12)c1csc(N)n1", "activity change, negative = cytotoxicity": "-2.03%"}, {"smiles": "C[C@@H]1O[C@@H]1P(=O)(O)O", "activity change, negative = cytotoxicity": "-9.08%"}, {"smiles": "Nc1nccs1", "activity change, negative = cytotoxicity": "-2.52%"}, {"smiles": "N=C(N)n1cccn1", "activity change, negative = cytotoxicity": "1.32%"}, {"smiles": "CCCC1C(=O)N2C(N(C)C)=Nc3ccc(C)cc3N2C1=O", "note": "(centres undefined)", "activity change, negative = cytotoxicity": "2.39% [at 17.3 µM]"}, {"smiles": "CC(C)(C)CC(C)(C)c1ccc(OCCO)cc1", "Potency": "13 µM (active)"}, {"smiles": "Cc1cc(-c2ccc(N=Nc3ccc4c(S(=O)(=O)O)cc(S(=O)(=O)O)c(N)c4c3O)c(C)c2)ccc1N=Nc1ccc2c(S(=O)(=O)O)cc(S(=O)(=O)O)c(N)c2c1O", "Potency": "6.51 µM (active)"}, {"smiles": "O=S(=O)(O)CC(S)CS", "note": "(centres undefined)", "activity change, negative = cytotoxicity": "-1.14%"}, {"smiles": "CC(=O)N[C@@H]1C(O[C@H]2O[C@H](C(=O)O)C(O)[C@H](O)[C@H]2O)[C@H](O)[C@@H](CO)O[C@H]1O[C@@H]1C(C(=O)O)O[C@@H](O[C@H]2[C@H](O)[C@@H](CO)OC(O)[C@@H]2NC(C)=O)[C@H](O)[C@H]1O", "note": "(some centres undefined)", "activity change, negative = cytotoxicity": "1.3%"}, {"smiles": "COC(=O)c1ccccc1O", "activity change, negative = cytotoxicity": "-7.18%"}, {"smiles": "NCCN", "activity change, negative = cytotoxicity": "-4.78%"}, {"smiles": "CO/N=C(\\C(=O)N[C@@H]1C(=O)N2C(C(=O)O)=C(CSc3nnnn3C)CS[C@H]12)c1csc(N)n1", "activity change, negative = cytotoxicity": "3.63%"}]}]}
